Here are results for 40 compounds from PubChem BioAssay.

The source made the active and inactive calls. The rule behind the calls is not given here.

This experiment in a line: Brca1-Bard1 BiLC signal decrease – luminescence, single concentration, counter-screen for Mdm2/MdmX interaction inhibitor project, confirmation (AID 504668). The settings on record: Brca1/Bard1 bimolecular luciferase complementation counterscreen, at 8 µM, active compounds read high.
Consider `CCOc1ccc(/C=C/C(O)=C2/C(=O)NC3(C)CC2c2ccccc2O3)cc1OC` (stereo not given), for which the inhibition is 23.4% (active).
The value for `C=CC(=O)N1c2ccccc2Sc2ccc(NC(=O)OCC)cc21` was 35.2% (active); that for `Cc1cc(C)nc(SCc2ccc(C(=O)N/N=C/c3cccc(O)c3O)cc2)n1` was 35.2% (active).
Turning to `Cc1ccc(NC(=O)c2cc3ccccc3oc2=O)cc1S(=O)(=O)N(C)C`, the inhibition is 25.9% (active).
The value for `CCCOCc1ccc(O)c2ncccc12` was 27.6% (active).
`CCOc1ccc(CN2CCN(CC(O)Cn3c4ccccc4c4ccccc43)CC2)cc1` (stereo not given): the inhibition was 35.8% (active).
The value for `CCCCCCCCCC(=O)N[C@@H]1c2cc(OC)c(OC)cc2C[C@H]1OCc1ccccc1` was 35.8% (active).
Take `O=C(CCCN1C(=O)/C(=C/c2cccc(Br)c2)SC1=S)Nc1ccccn1`: the inhibition is 31% (active).
With `O=c1cc(CSc2ccc(Cl)cc2)nc(-c2ccccn2)[nH]1`, the inhibition was 30.5% (active).
The value for `O=C(Nc1nc(-c2ccccn2)cs1)c1ccc(F)c(S(=O)(=O)N2CCOCC2)c1` was 25.6% (active); that for `COc1ccc(C2=Nn3c(nnc3-c3ccccc3F)SC2)cc1OC1CCCC1` was 28.6% (active).
As to `C/C(N=Nc1nc2ccccc2s1)=N\Nc1ccccc1O`, the inhibition is 26.2% (active).
The value for `O=S(=O)(c1ccc(Cl)cc1)N1CCN(Cc2ccc(O)c3ncccc23)CC1` was 25% (active).
Consider `COc1ccccc1NCC(=O)N/N=C/c1c(O)ccc2ccccc12`, for which the inhibition is 24.6% (active).
The value for `CCN1C(=O)C2(Nc3ccccc3-c3nc4ccccc4n32)c2cc(OC)ccc21` (stereo not given) was 23.7% (active); that for `O=C(/C=C\c1cn(-c2ccccc2)nc1-c1ccccc1)Nc1nccs1` was 28.9% (active).
Consider `COC(=O)C1=C(C)NC(C)=C(C(=O)OC)C1c1ccccc1[N+](=O)[O-]`, for which the inhibition is 28% (active).
`Oc1c(C(c2ccccc2Cl)N2CCCC2)ccc2cccnc12` (stereo not given): the inhibition is 31.4% (active).
The value for `CC(C)(C)c1cc(Cl)c(O)c(NC(=S)NC(=O)c2cccnc2)c1` was 35.2% (active).
Turning to `COc1cc(NS(=O)(=O)c2ccc(N/C=C(\C#N)c3nc4cc(Cl)ccc4o3)cc2)nc(OC)n1`, the inhibition is 35.2% (active).
The value for `N#CCSc1nc2c(sc(=S)n2Cc2ccco2)c(=O)n1-c1ccc(F)cc1` was 31.6% (active); that for `CCCNC(=O)c1ccc2c(=O)c(O)c(-c3cccc(Br)c3)[nH]c2c1` was 31.4% (active).
As to `COc1ccccc1N(CC(=O)N/N=C/c1c(O)ccc2ccccc12)S(C)(=O)=O`, the inhibition was 26.2% (active).
With `CC1=NN(c2nc(-c3ccc(C)cc3)cs2)C(=O)C1N=Nc1ccccc1O` (stereo not given), the inhibition is 32.5% (active).
The value for `COc1ccc2nc(NC(=O)/C=C/c3ccc4c(c3)OCO4)sc2c1` was 35.2% (active); that for `Cn1ccc2cc(-c3ccc4ncnc(NCc5cccs5)c4c3)ccc21` was 25% (active).
The value for `COc1cc2c(ccc3cc(OC)c(OC)c(O)c32)cc1O` was 31.4% (active); that for `COc1ccc(-c2cc(C(=O)NNC3=NCCC3)c3c(C)nn(-c4ccccc4)c3n2)cc1` was 34.3% (active).
Regarding `COc1ccc(-c2cc(C(=O)N/N=C/c3sccc3C)c3ccccc3n2)c(OC)c1`, the inhibition was 31.4% (active).
The value for `Cc1ccc2cc(CN(CC3CCCO3)C(=S)Nc3ccccc3)c(=O)[nH]c2c1C` (stereo not given) was 35.3% (active); that for `C=CCc1cccc(/C=N/NC(=O)CNc2ccccc2OC)c1O` was 28.3% (active).
With `COc1cccc(/C=N/NC(=O)c2cc(-c3cccn3C)n[nH]2)c1O`, the inhibition is 32.4% (active).
Take `CC(C)(C)C(=O)NC(=S)NNC(=O)c1ccc(-c2ccccc2)cc1`: the inhibition was 28.9% (active).
For the compound `CCc1ccc(NC(=O)[C@H](Cc2c[nH]c3ccccc23)NC(=O)[C@@H]2Cc3ccccc3CN2)cc1`, the inhibition was 24.1% (active).
Turning to `CCN(CC)CCCNC(=O)c1ccc2c(Cl)c3c(nc2c1)CCCC3`, the inhibition was 30.8% (active).
The value for `COc1ccc(/C=c2/sc3n(c2=O)C(c2ccccc2OC)C2=C(N=3)c3ccccc3CC2)cc1O` (stereo not given) was 29.6% (active).
The value for `Cc1ccc(-c2csc(NC3OC(=O)c4ccccc43)n2)cc1` (stereo not given) was 23.7% (active); that for `N#CC1=C(N)C(C#N)(C#N)C(c2cccnc2)C2CC(c3ccccc3)CC=C12` (stereo not given) was 23.1% (active).
In the case of `CCN(CC)C(=O)CN1C(=O)/C(=C/c2ccccc2)SC1=S`, the inhibition is 27.6% (active).
`CCCCC(=O)NC(c1cccs1)c1cc(Cl)c2cccnc2c1O` (stereo not given): the inhibition was 28.5% (active).
